# In the library only some 12% were active in any assay of this set; here they are far more common.
# JMJD2A Tudor: qHTS Assay for Inhibitors of JMJD2A-Tudor Domain; AlphaScreen JMJD2A-Tudor / H3K4me3 peptide binding; Potency, µM (doses to about 114 µM), inactives show at the top dose activity change, negative = inhibition, actives largely listed as inhibitors; 4.4% of 390,000 active; AID 504339, 2011; Lysine-specific demethylase 4A (Homo sapiens), O75164; also: % is scaled to controls: 0 for no effect and ±100 for the full control effect; nearly all actives have a fitted effect of over 50% in size
# HP1b chromo inh: HTS for Inhibitors of HP1-beta Chromodomain Interactions with Methylated Histone Tails. 0.56% of 390,000 active. AID 540317, 2011. AlphaScreen HP1-beta / biotin-H3K9me3 peptide binding. Chromobox protein homolog 1 (Homo sapiens), P83916. Potency, µM (titrated, usually from 114 µM), inactives show at the top dose activity change, negative = inhibition, usual class: inhibitors; also: nearly all actives have a fitted effect of over 70% in size
# Target sequence (P83916 whole entry, looked up): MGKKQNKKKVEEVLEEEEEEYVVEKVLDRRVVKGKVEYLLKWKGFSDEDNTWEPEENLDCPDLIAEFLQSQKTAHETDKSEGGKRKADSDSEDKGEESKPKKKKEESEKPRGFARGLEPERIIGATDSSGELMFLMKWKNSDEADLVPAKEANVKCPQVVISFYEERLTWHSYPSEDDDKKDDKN
#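 AlphaScreen: HP1-beta (50 nM) preformed 30 min with biotin-H3(1-18)K9me3 peptide (50 nM) in PBS pH 7.4, 0.01% Tween-20. Compound added for 30 min at RT, then streptavidin donor/nickel chelate acceptor beads (10 ug/mL) for 30 min.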
# BAZ2B inh: qHTS Assay for Inhibitors of BAZ2B; AlphaScreen BAZ2B-H3K14Ac peptide displacement; Bromodomain adjacent to zinc finger domain protein 2B (Homo sapiens), Q9UIF8; Potency, µM (doses to about 114 µM), for the others: top-dose activity change, negative = inhibition, actives largely listed as inhibitors; 4.4% of 360,000 active; AID 504333, 2011; also: % is scaled to controls: 0 for no effect and ±100 for the full control effect; nearly all actives have a fitted effect of over 60% in size
#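 AlphaScreen displacement of biotin-H3(5-23)K14Ac peptide (50 nM final) from BAZ2B (50 nM final) in PBS pH 7.4, 0.01% Tween-20; complex preformed 30 min RT, then compounds (top 110 uM) 30 min RT, beads 20 min dark.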
# Sfp inh: qHTS Assay for Inhibitors of Bacillus subtilis Sfp phosphopantetheinyl transferase (PPTase). 4'-phosphopantetheinyl transferase ffp (Bacillus subtilis), Q9F4F7. Biochemical Sfp PPTase activity, qHTS. Potency, µM, without a hit: largest response in the series, negative = inhibition, actives largely listed as inhibitors. 3.5% of 310,000 active. AID 1490, 2009;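 also: the enzyme is Sfp with the accession as filed and its product quenches rhodamine fluorescence; 0% = enzyme reaction without inhibitor and -100% = no enzyme wells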
#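 Reaction rates are the 30-min fluorescence difference (ex 525, em 598 nm) in wells containing 15 nM Sfp, 5 uM rhodamine-CoA and 12.5 uM BHQ-2-YbbR at pH 7.6 with 10 mM MgCl2.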
# G9a block: qHTS Assay for Inhibitors of Histone Lysine Methyltransferase G9a; Histone-lysine N-methyltransferase EHMT2 (Homo sapiens), Q96KQ7; G9a H3K9 monomethylation, AlphaScreen, 2 h; Potency, µM (highest dose often 102 µM), for inactives: at the top dose activity, negative = inhibition, actives largely listed as inhibitors; 8.8% of 350,000 active; AID 504332, 2011; also: % is scaled to controls: 0 for no effect and ±100 for the full control effect; nearly all actives have a fitted effect of over 75% in size
# Target sequence (Q96KQ7 913-1193 limits assumed): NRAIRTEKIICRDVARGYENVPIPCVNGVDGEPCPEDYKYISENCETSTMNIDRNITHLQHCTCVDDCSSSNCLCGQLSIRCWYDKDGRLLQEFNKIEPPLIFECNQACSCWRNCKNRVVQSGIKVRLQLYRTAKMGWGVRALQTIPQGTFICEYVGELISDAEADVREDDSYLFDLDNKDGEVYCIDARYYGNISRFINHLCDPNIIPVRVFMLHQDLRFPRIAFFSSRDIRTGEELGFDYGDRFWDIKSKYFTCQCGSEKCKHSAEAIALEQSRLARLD
#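 Methyltransferase reactions run at room temperature for 2 h (20 nM enzyme, 500 nM biotin-H3K9 peptide, 20 uM SAM) after a 15 min compound preincubation; product detected by AlphaScreen beads and anti-H3K9me1 antibody.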
# Starred values were filed as active, the others as inactive; ? = inconclusive; / = no result shown; [ ] = another dose, or the depositor's remark. Calls follow the shape of the dose curve; as a rule, active = well fitted curve in the direction sought with a large enough effect; inconclusive = small, poorly fitted or top-dose-only effect, or another doubt; inactive = no such curve, though single readings can be large; an effect the other way counts as inactive or inconclusive. Potency is read from the fitted curve at half-maximal effect.
SMILES,JMJD2A Tudor,HP1b chromo inh,BAZ2B inh,Sfp inh,G9a block
Oc1cc2ccccc2cc1-c1n[nH]c(=S)n1Cc1ccco1,?,-8%,?,22µM*,1.6µM*
COC(=O)C1CCN(CC(=O)Nc2ccc3c(c2)OCCO3)CC1,-3%,11%[57 µM],/,/,/
CCN(CC)C(=O)CC(c1ccc2c(c1)OCO2)c1c(OC)cc(OC)c2ccc(=O)oc12 (centres undefined),-34%,4%,-35%,-3%,-3%[59 µM]
C=CCC(CC=C)(CNC(=O)C(=O)Nc1cc(C)ccc1OC)c1ccc(OC)c(OC)c1,-29%,29%,-22%,/,-12%[59 µM]
O=C(N/N=C/c1ccc(-c2ccccc2C(=O)O)o1)c1cccs1,89µM*,5%,56µM*,50µM*,8.9µM*
c1ncc(-c2ccoc2)c(NC2CC2)n1,/,/,/,79µM*,0%[0.501 µM]
Cc1nnsc1C(=O)NNc1ccc(Cl)cc1,1%,34%,-9%,1%,/
COCCn1c(-c2ccc(-c3ccc([N+](=O)[O-])cc3Br)o2)nc2c1c(=O)[nH]c(=O)n2CC(C)C,-20%,21%,-29%,28µM*,35µM*
CCn1cc(C(=O)NCc2ccc(C)cc2)c(=O)c2cc(S(=O)(=O)N(C)C3CCCCC3)ccc21,-10%,40%,/,/,-4%[59 µM]
Cc1ccc(/C=C/c2nc3ccccc3s2)s1,332%,469%,215%,-7%,10%[2.33 µM]
O=C1Nc2ccccc2/C1=N\N=C\c1ccc(O)c(O)c1,?,32µM*,40µM*,?,/
COc1ccc(CNCc2ccccc2)cc1COc1ccc(NC(C)=O)cc1,-18%,21%,/,/,/
NS(=O)(=O)c1ccc(-c2ccc(/C=N/NC(=O)c3ccccc3O)o2)cc1,-13%,38%,-4%,-25%,/
COc1ccc(-c2n[nH]c(=S)n2-c2ccc3c(c2)OCCO3)cc1,3.2µM*,?,-33%,?,1.8µM*
CCOC(=O)CNC(=O)CSc1ccc2nnc(-c3ccc(F)cc3)n2n1,12%,50%,1%,0%,32µM*
COc1ccc(CCNC(=O)C2CC3Cn4c(nc5ccccc54)C3N2c2ccccc2)cc1 (centres undefined),-10%,16%,/,/,/
CCOC(=O)c1c(C)[nH]c(C)c1S(=O)(=O)N1CCCC(C(=O)N2CCN(c3cc(C)ccc3C)CC2)C1 (centres undefined),?,-21%,45µM*,/,-33%[59 µM]
O=C(c1cc(-c2ccco2)nc2ccccc12)N1CCN(Cc2ccccc2)CC1,-33%,25%,-33%,/,9%[2.33 µM]
Cc1snnc1C(=O)NC(=S)Nc1ccccc1,-28%,-6%,-18%,40µM*,?
COC(=O)C(Cc1c[nH]c2ccccc12)NC(=O)c1ccc2nc[nH]c2c1 (centres undefined),-16%,22%,-7%,/,-46%
COc1cccc(C2/C(=C(/O)c3ccc4c(c3)CC(C)O4)C(=O)C(=O)N2c2nnc(C)s2)c1 (centres undefined),-34%,8%,-25%,3%,40µM*
O=S(=O)(Nc1cccc2cccnc12)C1CC1,50µM*,-14%,/,/,/
CC(C)C1=CC(=Nc2ccc(S(N)(=O)=O)cc2)C=C(C(C)C)C1=O,56µM*,?,45µM*,5%,/
COc1ccc(NS(=O)(=O)c2ccc3oc(SC(C)C(N)=O)nc3c2)cc1 (centres undefined),?,7%,-19%,12%,46%
Cc1cccc(Nc2nnc(-c3ccc(C)c(S(=O)(=O)N4CCN(C)CC4)c3)c3ccccc23)c1,-33%,3%,?,/,18µM*
COc1ccc(-c2nc3ccc(C)cn3c2Nc2ccc3c(c2)OCO3)cc1,-18%,8%,/,/,?
O=c1c(Cc2c(F)cccc2Cl)c(O)ccn1C1CCCCCC1,-5%,46%,?,2%,-11%
COc1cc2cc(/C=C/C(=O)c3ccco3)c(Cl)nc2cc1OC,-30%,-6%,-23%,?,?
